Source: PubChem (National Center for Advancing Translational Sciences (NCATS))
A selection: hits, their analogues and other compounds. The true share with any hit is near 19%.
LASV entry inh = Lassa virus entry inhibition | actives 1.2% (n = 300,000) | Potency, µM (highest dose often 37.9 µM), most hits filed as inhibitors | Lassa virus pseudotype entry inhibition, cell reporter | AID 540256; calls by dose curve; tested in HEK293 cells; further: nearly all actives have a fitted effect of over 50% in size
Pf growth 48h = inhibits P. falciparum growth in the first generation, 48 h. P. falciparum luciferase growth in erythrocytes, 48 h. Potency, µM (top dose mostly 28.7 µM), most hits filed as inhibitors. actives 5.9% (n = 310,000)
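Erythrocytes infected with P. falciparum carrying an integrated firefly luciferase reporter (2% hematocrit, 0.1% parasitemia final) were exposed to compounds in RPMI 1640 with 0.5% Albumax at 37 C, 5% CO2. Growth inhibition was scored as reduced luminescence.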
Shiga inhibitor = inhibitors of Shiga toxin in Vero cells | actives 9.2% (n = 290,000) | Vero cells, Shiga toxin protein synthesis inhibition reporter | inhibition, % at 38.7 µM; in the data active means inhibition mostly above about 28%, no sharp cut-off; inactive means mostly below about 43%
MARV entry inh = inhibitors of Marburg virus binding or cell entry; actives 1.8% (n = 300,000); Potency, µM (doses to about 37.8 µM), usual class: inhibitors; Marburg virus pseudotyped entry inhibition, cell reporter; AID 540276; calls by dose curve; tested in HEK293 cells
CHX counter = counter-screen for Shiga toxin inhibitors: cycloheximide protein synthesis inhibition; max response, %; actives 12% (n = 300,000); cell reporter, cycloheximide protein synthesis inhibition counterscreen; in the data active means max response mostly above about 13%, no sharp cut-off; inactive means mostly below about 14%; further: read at 38.3 µM for the half of the compounds with a filed dose
Pf growth 96h = P. falciparum growth inhibition at 96 hours. P. falciparum luciferase reporter growth, 96 h. Potency, µM (top dose mostly 28.7 µM), actives largely listed as inhibitors. actives 6.9% (n = 320,000)
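Cell-based qHTS: luciferase-tagged P. falciparum in erythrocytes (2% hematocrit, 0.05% parasitemia final) incubated with compounds for 96 hours, 37 C, 5% CO2; luciferase detection reagent then added and luminescence measured.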
Each line names hits and unclear results; the compound was inactive in the other large screens; ! = not active in a repeat. Unless noted, the call rests on the fitted dose curve; in most records, active means well fitted inhibition curve with a large enough effect; inconclusive means small, poorly fitted or top-dose-only effect, or another doubt; inactive means no such curve, though single readings can be large or run the other way.

Cc1ccc(NC(=O)N2CCC(NC(=O)c3ccco3)CC2)cc1	none
CCc1ccc(NC(=O)CC2S/C(=N/N=C3CCCCCC3)NC2=O)cc1 (centres undefined)	Pf growth 96h inconclusive
CC(=O)c1c(C)[nH]c(C(=O)OCc2cccc(C)c2)c1C	LASV entry inh inconclusive, Shiga inhibitor 95, MARV entry inh inconclusive, CHX counter 36
COc1ccc(CCN2C(=S)N(c3ccc(Cl)cc3)C(=O)C2CC(N)=O)cc1OC (centres undefined)	Pf growth 48h 10µM, MARV entry inh inconclusive, Pf growth 96h 12µM
COc1cc(/C=C/C(=O)c2ccc(NS(=O)(=O)c3ccc(C)cc3)cc2)ccc1OC(F)F	LASV entry inh inconclusive, Pf growth 48h 15µM, MARV entry inh inconclusive, Pf growth 96h inconclusive
NC(=O)CSc1nnc(CSc2ncccn2)n1-c1ccccc1	Pf growth 96h 13µM
CNc1nc(SCc2ccccc2Cl)nc2c1CCCC2	LASV entry inh inconclusive, Pf growth 48h 13µM, Pf growth 96h 15µM
CCOC(=O)C1=C(C)NC(C)=C(C(=O)OCC)C1C(=O)OCC(=O)N1c2ccccc2CC1C (centres undefined)	LASV entry inh inconclusive, MARV entry inh 13µM!, Pf growth 96h inconclusive (no result: Pf growth 48h)
Oc1ccc2ccccc2c1CNc1cnc2ccccc2c1	Shiga inhibitor 92, CHX counter 29, Pf growth 96h inconclusive (no result: Pf growth 48h)
CCN(CC)C(=O)c1cc(Cl)ccc1NC(=O)c1ccco1	none (no result: LASV entry inh, MARV entry inh)
Cc1ccc(NC(=O)CSc2nnc(CNC(=O)c3ccco3)n2C)cc1C	Pf growth 96h 13µM (no result: Shiga inhibitor, CHX counter)
Cn1cc(S(=O)(=O)N2CCCCC2)cc1C(=O)N1CCN(c2ccc(F)cc2)CC1	none (no result: Pf growth 48h, Shiga inhibitor, MARV entry inh, CHX counter, Pf growth 96h)
CC1(C)COC(/C=C/c2cccc([N+](=O)[O-])c2)=N1	LASV entry inh inconclusive, Pf growth 48h inconclusive, Shiga inhibitor 65, MARV entry inh inconclusive, CHX counter 34
CS(=O)(=O)N(CC(=O)NC1CC2CCC1C2)c1ccc(Oc2ccccc2)cc1 (centres undefined)	LASV entry inh inconclusive, Pf growth 48h inconclusive, MARV entry inh inconclusive, CHX counter 15.1, Pf growth 96h inconclusive
NC(=O)C1CCCN(C(=S)Nc2ccccc2)C1 (centres undefined)	none
CN1CCN(C(=S)NC(=O)c2ccc(C(C)(C)C)cc2)CC1	LASV entry inh inconclusive
CNc1nc(N)c([N+](=O)[O-])c(Nc2cccc(F)c2)n1	Pf growth 48h inconclusive, Pf growth 96h inconclusive
CCN(CC(=O)Nc1ccc2c(c1)OCCO2)C(=O)/C=C/c1ccc(F)cc1	MARV entry inh inconclusive
O=C1CSC(c2cn(-c3ccccc3)nc2-c2ccc3c(c2)OCCO3)N1CCN1CCOCC1 (centres undefined)	Pf growth 48h 8.3µM
N/C(=N\OC(=O)Cc1ccc(-c2ccccc2)cc1)c1ccncc1	Pf growth 48h inconclusive, MARV entry inh inconclusive
COc1cccc(Oc2cc(Cl)nc(N)n2)c1	LASV entry inh inconclusive, Shiga inhibitor 20.5, CHX counter 15.7
COc1ccc(CN2C(=O)c3cccnc3C2=O)cc1S(=O)(=O)N1CCCCC1C (centres undefined)	Pf growth 48h inconclusive (no result: LASV entry inh, MARV entry inh)
Cc1ccc(CNC(=O)CCc2ccccc2)cc1	CHX counter 15 (no result: LASV entry inh, MARV entry inh)
CSc1ccccc1OCc1cc(C(=O)N(C)Cc2nonc2C)no1	Shiga inhibitor 189, CHX counter 59
COc1ccc(CN(C)C(=O)c2cccc(NC(=O)CC3SC(N4CCCCC4)=NC3=O)c2)c(OC)c1 (centres undefined)	LASV entry inh 7.1µM, MARV entry inh 10µM (no result: Pf growth 48h, Shiga inhibitor, CHX counter, Pf growth 96h)
OCCn1nc(-c2ccccc2)cc1-c1ccccc1	Pf growth 96h inconclusive (no result: LASV entry inh, MARV entry inh)
COc1ccc(OC)c(CCNC(=O)Cc2ccc(NC3=NC4CS(=O)(=O)CC4S3)cc2)c1 (centres undefined)	Pf growth 96h inconclusive (no result: LASV entry inh, MARV entry inh)
O=C(NCCCc1ccccc1)c1cc(COc2ccc(F)cc2Cl)on1	none (no result: LASV entry inh, MARV entry inh)
CCOC(=O)COc1ccc(S(=O)(=O)NCc2ccncc2)cc1	LASV entry inh inconclusive
